# Screening results: PubChem BioAssay, National Center for Advancing Translational Sciences (NCATS)
# MCF10A rereplic = DNA re-replication induction in MCF 10a cells | Potency, µM (titrated, usually from 46.1 µM), without a hit: at the highest dose activity, positive = re-replication, hits mostly activators | MCF 10A DNA re-replication, Hoechst nuclear intensity, 48 h | AID 624296 | 350,000 compounds, 2.9% hits; further: potency means the concentration at half of the fitted maximal effect; % of control where 0% means no effect; nearly all actives have a fitted effect of over 50% in size
# SW480 rereplic = DNA re-replication induction in SW480 cells. SW480 DNA re-replication, Hoechst DNA content imaging, 48 h. Potency, µM (series often up to 46.1 µM), for inactives: at the highest dose re-replication activation, usual class: activators. 340,000 compounds, 1.8% hits; further: potency means the concentration at half of the fitted maximal effect; % of control where 0% means no effect; nearly all actives have a fitted effect of over 55% in size
#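 Quantitative HTS format with DMSO vehicle controls; 48 hr drug incubation at 37 C, then 40 min Hoechst staining and scanning imager measurement at 405 nm excitation.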
# IL-1B inflam inh = blocks inflammasome-driven IL-1 beta release. activity change, % at 57.5 µM. THP-1 LPS/ATP IL-1B secretion, AlphaLISA, 16 h; stronger effect = lower value. 360,000 compounds, 4.7% hits; in the data active means activity change below about -50%; inconclusive means mostly about -30% to -49%; further: on the % scale 0 is the no-effect control and ±100 the full control effect
#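 Secreted IL-1B measured by AlphaLISA bead assay after 16 h compound exposure of THP-1 cells; compounds (final up to 57.5 uM) added 1 h before LPS (250 ng/mL) and ATP (1.25 mM) stimulation; lower signal means less secretion.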
# Vif-APOBEC3G blk = inhibitors of Vif-APOBEC3G interaction | HeLa A3G-eYFP + Vif (tagged APOBEC3G with the HIV-1 protein that degrades it), YFP fluorescence, overnight | Potency, µM (highest dose often 46.1 µM), without a hit: at the highest dose activity, negative = active, usual class: inhibitors | 410,000 compounds, 0.076% hits | AID 602310; further: potency means the concentration at half of the fitted maximal effect; on the % scale 0 is the no-effect control and ±100 the full control effect; nearly all actives have a fitted effect of over 60% in size
# Target sequence (Q9HC16 whole entry, looked up): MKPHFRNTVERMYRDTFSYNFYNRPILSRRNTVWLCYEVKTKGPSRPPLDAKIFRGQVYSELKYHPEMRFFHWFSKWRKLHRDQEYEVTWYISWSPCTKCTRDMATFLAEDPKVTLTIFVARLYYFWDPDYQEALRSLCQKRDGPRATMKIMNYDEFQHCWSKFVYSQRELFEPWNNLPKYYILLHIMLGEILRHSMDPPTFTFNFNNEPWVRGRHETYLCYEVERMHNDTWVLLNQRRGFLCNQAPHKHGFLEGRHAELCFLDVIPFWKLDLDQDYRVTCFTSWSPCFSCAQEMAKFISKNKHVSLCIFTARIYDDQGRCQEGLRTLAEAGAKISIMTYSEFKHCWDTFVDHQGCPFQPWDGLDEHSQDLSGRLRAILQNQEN
#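 Read-out is eYFP fluorescence (Ex 488/Em 500-530) from Vif-expressing HeLa A3G-eYFP cells; more signal means A3G escaped Vif-mediated degradation. Cells plated overnight, compound pinned in, incubated overnight at 37 deg C.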
# Giardia killer = Giardia lamblia killing; Giardia lamblia trophozoite viability; activity change, % at 7.66 µM, hits read low; 340,000 compounds, 0.15% hits; in the data active means activity change below about -80%; inconclusive means between about -30% and that limit;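 further: parasites exposed to compound for two days anaerobically before the ATP read; on the % scale 0 is the no-effect control and ±100 the full control effect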
#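 Giardia lamblia trophozoites (100 cells/well) were incubated with compounds for 48 h at 37 deg C under anaerobic conditions. Viability was read as ATP content by one-step luminescence after 15-30 min at room temperature.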
# Vif-APOBEC3F blk = blocks the Vif interaction with APOBEC3F. HeLa A3F-eYFP + Vif (tagged APOBEC3F with the HIV-1 protein that degrades it), YFP fluorescence increase. Potency, µM (highest dose often 46.1 µM), for the others: at the top dose activity, negative = active. 390,000 compounds, 0.2% hits. AID 602313; further: potency means the concentration at half of the fitted maximal effect; % of control where 0% means no effect; nearly all actives have a fitted effect of over 65% in size
#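 HeLa cells stably expressing A3F-eYFP plus Vif, plated and incubated overnight at 37 deg C, then exposed to compounds overnight at 37 deg C. Blocked degradation read as raised yellow fluorescence (Ex 488/Em 500-530).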
# * hit, by the source's call; ? = inconclusive; / = no result given; [ ] = another dose, or the depositor's remark. Only some compounds are listed: those with a hit (about 6.9% of all), similar ones and a draw of the others. Unless noted, the call rests on the fitted dose curve; in most records, active means well fitted curve in the direction sought with a large enough effect; inconclusive means small, poorly fitted or top-dose-only effect, or another doubt; inactive means no such curve, though single readings can be large; an effect the other way counts as inactive or inconclusive.
SMILES,MCF10A rereplic,SW480 rereplic,IL-1B inflam inh,Vif-APOBEC3G blk,Giardia killer,Vif-APOBEC3F blk
CCOC(=O)c1c(C=O)c(C)n(Cc2ccc(Cl)cc2)c1C,12µM*,1%,-17,0%,17,0%
Cn1nc(-c2ccccn2)nc2c(=O)n(C)c(=O)nc1-2,2.9µM*,0.82µM*,-94*,-8%,-7,2%
CCOc1cccc2sc(N(CCCN(C)C)C(=O)c3ccc(S(=O)(=O)N4CCc5ccccc5C4)cc3)nc12,?,?,?,-19%,-1,-16%
NC(=O)c1cc(Br)cc2c3c([nH]c12)CCCC3,?,?,-81*,-24%,-11,-19%
COCCCNc1cc(C)nc2ccccc12,-8%,3%[9.22 µM],19,-1%,10,1%
O=C(Nc1c(C(=O)N2CCN(c3ccccc3F)CC2)oc2ccccc12)c1ccc(Br)o1,/,/,/,7%,/,7%
Cc1ccc(C)c(N2CCN(c3c(CN4CCCC4)c(=O)oc4ccccc34)CC2)c1,/,/,/,0%,/,2%
CCc1ccc(Nc2nnc(SCC(=O)Nc3sccc3C(N)=O)s2)cc1,16µM*,?,-2,-3%,-10,-5%
N#Cc1cc2ccccc2nc1SCC(=O)Nc1ccccc1N1CCOCC1,-2%,-8%,-6,?,-10,25µM*
Cc1csc(NC(=O)CSc2[nH]c(=O)ncc2C)n1,0%,-3%,-8,0%,4,-2%
CC1=C(C(=O)Nc2ccc(Cl)cc2)C(c2ccncc2)C(C#N)=C(SCC(N)=O)N1 (configuration not stated),-7%,-10%,12,-3%,4,9%
COc1ccc2[nH]cc(CCNC(=O)COc3ccc4ccc(=O)oc4c3)c2c1,-7%,0%,-23,-2%,-1,-3%
Cc1ccccc1NS(=O)(=O)c1ccc2[nH]cc(C(=O)NCCc3ccccc3)c(=O)c2c1,/,/,/,-3%,/,-18%
C=CCNC(=S)Nc1sc2c(c1C(=O)OCC)CC(C(C)C)OC2 (configuration not stated),12µM*,?,53,1%,5,3%
COc1ccccc1C1CCN(c2cc(O)ccc2[N+](=O)[O-])CC1,16µM*,-36%,-6,-1%,-18,-13%
CCOc1ccc(C(=O)Nc2ccc3oc(-c4ccc5ccccc5c4)nc3c2)cc1,/,/,/,3%,/,-11%
Cc1sc2nc(CN3CCOCC3)nc(N3CCOCC3)c2c1C,1%,-2%,-1,-6%,-19,-3%
COc1ccc(Cc2nnc(NC(=O)c3ccc(OC)c(OC)c3)s2)cc1,3.7µM*,?,28,-30%,33,0%
CN1CCN(NC(=O)COc2cccc(C(F)(F)F)c2)CC1,-3%,-3%,-15,1%,?,3%
O=C1C=C(Nc2ccccc2C(=O)O)c2ccccc2C1=O,30%,36%,47,-11%,29,7%
O=C1NN=C(c2ccc(Br)cc2)CC1c1ccc(Cl)cc1 (configuration not stated),?,-2%,-85*,1%,-19,-3%
O=C(COc1ccc(Cl)cc1)Nc1nc(-c2cccs2)cs1,13µM*,-2%,4,0%,6,-1%
CSC(=S)N/N=C/c1ccc(N(C)C)cc1,1%,9%,6,-5%,19,?
O=[N+]([O-])c1ccc(N/N=C/c2cccnc2)cc1,13%,?,-17,0%,-17,8%
O=C(c1ccccc1)N1CCN(Cc2ccccc2)CC1,13µM*,17%,?,0%,3,-3%
SMILES,MCF10A rereplic,SW480 rereplic,IL-1B inflam inh,Vif-APOBEC3G blk,Giardia killer,Vif-APOBEC3F blk
CN(C(=O)/C=C/c1ccc([N+](=O)[O-])s1)c1ccccc1,-6%,?,-52*,?,?,7%
O=C(N/N=C/c1ccccn1)c1cc(-c2ccc(Cl)cc2)nc2ccccc12,?,?,-102*,?,11,?
CCN1CC(c2ccccc2)C(c2ccc(Cl)cc2)=N1 (configuration not stated),?,-1%,-2,-1%,3,?
CCOC(=O)COc1ccc2c(C#N)c3ccccn3c2c1,21µM*,?,16,-2%,-20,5%
C=C(CC[C@]12OC(C(=O)O)C(O)(C(=O)O)C(C(=O)O)(O1)C(OC(=O)/C=C/[C@@H](C)C[C@@H](C)CC)C2O)[C@@H](OC(C)=O)[C@H](C)Cc1ccccc1 (some centres not stated),/,/,/,3%,/,/
Cc1cc(C)n(-c2ccc(C(=O)Nc3cccnc3Cl)cc2)n1,-2%,21%,-23,-7%,10,0%
Nn1cnc2c(c1=O)C1(CCCCC1)Cc1ccccc1-2,?,?,0,-9%,-5,-8%
Cc1cc(C)cc(NC(=O)c2ccc3oc(=O)c(S(=O)(=O)c4ccc(F)cc4)cc3c2)c1,/,/,/,0%,/,-3%
COc1ccc(Cl)cc1S(=O)(=O)n1cnc2ccccc21,-6%,-1%,7,-5%,-19,4%
CC(C)c1ncc([N+](=O)[O-])n1C,-1%,-5%,/,/,/,/
CCOc1ccc(CCN2C(=S)N([C@@H](Cc3ccc(O)cc3)CN3CCC[C@@H]3CN3C(=S)NC[C@@H]3CC(C)C)C[C@@H]2CC(C)C)cc1,/,/,-59*,1%,/,/
Cc1cc(F)ccc1S(=O)(=O)Nc1ccccc1C(=O)Nc1ccccc1-c1nc2ccccc2[nH]1,3.7µM*,?,-79*,-3%,-9,-3%
CC(C)c1cc(=O)oc2c3c4c(cc12)CCCN4CCC3,?,?,-28,?,11,?
CCCN1CCN(C(=O)c2ccc(Sc3ccc(C)cc3)c(NC(C)=O)c2)CC1,-10%,-9%,10,-1%,16,-7%
CCOc1ccc2cc(-c3nnc(Nc4ccccc4F)s3)c(=O)oc2c1,/,/,/,6%,/,?
Cc1nc(NC(=O)CSc2ccc(-c3nc4ccccc4[nH]3)cn2)sc1C,18µM*,5%,19,-25%,-12,?
COc1ccc(C(=O)NCCNc2nc3ccc(C)cc3cc2C#N)cc1,21µM*,?,-7,0%,-11,-25%
Cc1ccc(Cl)cc1N1CCN(C(=O)c2ccc(NC(=O)c3nsc4ccccc34)cc2)CC1,/,/,/,-1%,/,5%
COCCCn1c2nc3ccccc3nc2c2c(=O)n(CC3CCCO3)cnc21 (configuration not stated),6%,3%,-18,-1%,5,-7%
